The values below come from PubChem BioAssay (Tox21).

Where “and” joins values, the source holds several entries; their conditions need not be identical. Equal values may be shown once. Records with an inconclusive call do not appear. Where a call stands in place of a potency, no number is given. More than one record can exist for a structure, and the calls need not agree. Calls of active or inactive are those of the source. Calls follow the shape of the dose curve; as a rule, active = well fitted inhibition curve with a large enough effect in the repeat runs; inconclusive = weak or mixed curves; inactive = no such curve, though single readings can be large or run the other way.
Potency is read from the fitted curve at half-maximal effect.

Chain of Cytochrome P450 3A4 (Homo sapiens) (P08684 whole entry, looked up): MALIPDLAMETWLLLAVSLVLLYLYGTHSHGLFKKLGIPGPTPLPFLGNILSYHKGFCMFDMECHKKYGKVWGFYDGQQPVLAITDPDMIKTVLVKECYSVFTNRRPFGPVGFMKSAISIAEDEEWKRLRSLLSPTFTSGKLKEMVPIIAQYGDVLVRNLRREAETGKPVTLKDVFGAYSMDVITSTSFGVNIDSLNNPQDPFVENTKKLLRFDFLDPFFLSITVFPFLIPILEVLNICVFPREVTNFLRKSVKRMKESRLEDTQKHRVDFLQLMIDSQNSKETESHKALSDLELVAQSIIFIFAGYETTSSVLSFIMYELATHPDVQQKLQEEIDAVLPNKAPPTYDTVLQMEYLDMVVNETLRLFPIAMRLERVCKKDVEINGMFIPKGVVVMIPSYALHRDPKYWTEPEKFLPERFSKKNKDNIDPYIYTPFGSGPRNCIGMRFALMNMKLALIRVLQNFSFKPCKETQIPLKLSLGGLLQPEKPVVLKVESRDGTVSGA

This assay has as its target Cytochrome P450 3A4 (Homo sapiens) (UniProt P08684). As to the kind of experiment: Cytochrome P450 Family 3 Subfamily A Member 4 (CYP3A4) small molecule antagonists: luciferase reporter qHTS assay (AID 1671201). Also: nearly all actives have a fitted effect of over 50% in size. Particulars: P450-Glo CYP3A4 enzyme, luciferin luminescence, 1 h; series mostly up to 115 µM; activity change, negative = inhibition: at the top concentration. The text has this: National Center for Advancing Translational Sciences [NCATS]
U.S. Environmental Protection Agency [EPA]
National Institutes of Environmental Health Sciences [NIEHS]
National Toxicology Program [NTP]
U.S. Food and Drug Administration [FDA]
Cytochrome P450 (CYP) enzymes are membrane-bound hemeproteins that play a key role in metabolism of drugs and xenobiotics. Evaluation of the effect of chemicals on CYP isozymes is useful to minimize the adverse drug reactions and toxicities in drug development process. Tox21 chemicals were tested for their effect on CYP enzyme activities by using P450-Glo (TM) screening systems (Promega Corporation, Madison, WI). These systems provide a luminescent method containing proluciferin substrates and are converted to luciferin products by CYP isozymes. The luciferin products formed are detected with a luciferin detection reagent, and the amount of light produced is proportional to CYP activity. P450-Glo (TM) CYP3A4 screening system (Catalog. No. V9910) was used to detect the compounds that interfere in CYP3A4 activity. The positive control compound used for CYP3A4 assay is ketoconazole (Sigma-Aldrich, St. Louis, MO).
Tox21 Assay Protocol Summary:
Two ul of enzyme-substrate mix was dispensed into medium binding white/solid 1536-well plates (Greiner Bio-One North America Inc., Monroe, NC) using a BioRaptr Flying Reagent Dispenser (FRD, Beckman Coulter, Brea, CA). Compounds dissolved in DMSO and positive control (ketoconazole) were transferred to the assay plates at 23 nl using a Pintool station (Wako, San Diego, CA). The assay plates were incubated at room temperature for 10 min. Then 2 ul of NADPH regeneration solution was added to each well of the assay plates using an FRD and incubated at room temperature for 1 h. The reaction was stopped by adding 4 ul of detection reagent using an FRD and after 20 min incubation at room temperature the luminescence signal was measured using a ViewLux plate reader (Perkin Elmer, Shelton, CT). Data were expressed as relative luminescence units.
For orientation: In a reporter assay the amount or activity of a reporter protein is the signal.
On to `N#CC(c1ccccc1)c1ccccc1`, for which the Potency result is “inactive”. For `C[N+](C)(C)CC(=O)O`, the Potency result was “inactive”. Take `COP(=S)(OC)Oc1ccc(Sc2ccc(OP(=S)(OC)OC)cc2)cc1`: the “activity change, negative = inhibition” value is -25.7% [at 52.9 µM] (inactive).

Take `CC(C)(c1ccccc1)c1ccc(O)c(C(C)(C)c2ccccc2)c1`: the Potency is 8.86 µM (active) and 6.33 µM (active).

For `C=CC(=O)OCC(CC)(COC(=O)C=C)COC(=O)C=C`, the Potency is 818 nM (active) and 2.52 µM (active). As to `CCCCOC(=O)COC(=O)c1ccccc1C(=O)OCCCC`, the Potency is 22.3 µM (active) and 35.6 µM (active). Turning to `COP(=S)(OC)SCn1nnc2ccccc2c1=O`, the Potency was 7.81 µM (active) and 11.2 µM (active). The same measure, in the same setting: to `CCNCC` belongs “inactive”; to `CC(C)(c1ccc(OCC2CO2)cc1)c1ccc(OCC2CO2)cc1` (stereo not given), “inactive”; to `C=CC(Cl)CCl` (stereo not given), “inactive”. With `c1ccc(C2CO2)cc1` (stereo not given), the Potency result was “inactive”. As to `CC1(C)Cc2cccc(O)c2O1`, the Potency entry is “inactive”. `CCOP(=S)(OCC)OP(=S)(OCC)OCC`: the Potency was 32.6 µM (active) and 39.9 µM (active). For the molecule `CCC1(c2ccc(N)cc2)CCC(=O)NC1=O` (stereo not given), the Potency is 31.7 µM (active) and 13.8 µM (active). Consider `NN=C(N)N`, for which the Potency entry is “inactive”. As to `O=[N+]([O-])c1ccc(Nc2ccccc2)cc1`, the “activity change, negative = inhibition” value was -8.83% (inactive).

Regarding `Nc1ccc([N+](=O)[O-])cc1N`, the Potency was 35.6 µM (active) and inactive. As for `ClC(Cl)(Cl)c1ccccc1`, the Potency entry is “inactive”. Still for that read-out and setting: to `CC(C)(O)C#N` belongs “inactive”; to `Oc1ccc(Cl)cc1Cl`, “inactive”.

`ClC(Cl)=C(Cl)C(Cl)=C(Cl)Cl`: the Potency result was “inactive”. `Cc1cccc(N=Nc2ccc(N(C)C)cc2)c1`: the Potency entry is “inactive”. Regarding `Cc1cc(Cl)ccc1N=CN(C)C`, the Potency entry is “inactive”.

As for `CCCCOCCOC(C)=O`, the Potency result was “inactive”. Same read-out and setting: to `N#Cc1cccnc1` belongs “inactive”; to `C=C(C)C#N`, “inactive”. For the molecule `CCOP(=O)(OCC)OCC`, the “activity change, negative = inhibition” value is 3.73% (inactive).

With `O=C1C(Cl)=C(Cl)C(=O)c2ccccc21`, the Potency was 17.9 µM (active) and 17.8 µM (active).

Turning to `CCOS(=O)(=O)OCC`, the “activity change, negative = inhibition” value is 1.09% (inactive). In the case of `O=NN(c1ccccc1)c1ccccc1`, the Potency result was “inactive”. Take `CN(C)c1nc(=O)n(C2CCCCC2)c(=O)n1C`: the Potency entry was “inactive”. `Clc1cccc(C(Cl)(Cl)Cl)n1`: the Potency result was “inactive”. `Cc1ccc(N=CN(C)C=Nc2ccc(C)cc2C)c(C)c1`: the Potency entry is “inactive”. On the same count and under the same terms, with `O=S(=O)(O)C(F)(F)C(F)(F)C(F)(F)C(F)(F)C(F)(F)C(F)(F)C(F)(F)C(F)(F)F` the entry was “inactive”; with `CS(=O)(=O)NC(=O)c1cc(Oc2ccc(C(F)(F)F)cc2Cl)ccc1[N+](=O)[O-]`, “inactive”; with `ClCC(Cl)CCl`, “inactive”. Still for that read-out and setting: to `CC(C)=CC1C(C(=O)OCc2cccc(Oc3ccccc3)c2)C1(C)C` (stereo not given) belongs “inactive”. As to `COc1ccc(C=O)cc1OC`, the “activity change, negative = inhibition” value is -10.7% (inactive). Consider `NC(=O)CN1CCCC1=O`, for which the Potency entry was “inactive”. `CCOP(=O)(O)OCC` (tested in a mixture with another compound): the Potency entry was “inactive and 55.9 µM (active)”.
